{
  "source": "ChEMBL document CHEMBL3433997",
  "about": "“St. Jude Leishmania screening dataset” (2016)",
  "data": [
    {"molecular_target": "Hexose transporter 1 (Plasmodium falciparum) (UniProt O97467)", "experiment": "ST_JUDE_LEISH: Cytotoxicity at 2uM final concentration against transgenic Leishmania Mexicana promastigotes LmPfHT that are glucose transport deficient and complemented with the Plasmodium falciparum hexose transporter. Activity is measured by DNA content using SYBR green in vitro", "assay_type": "functional", "units": {"inhibition": "%"}, "values": [
      {"smiles": "O=C(/C=C/c1ccc(Cl)c(Cl)c1)NCCCCCN1CCC(NC(=O)NCCc2ccccc2)CC1", "inhibition": 1.69},
      {"smiles": "CCCCn1c(-c2ccco2)nc2c(c(=O)c3ccccc3n2C)c1=O", "inhibition": 5.89},
      {"smiles": "CN(C)c1ccc(CN2CCC(CNC(=O)c3cc(-c4ccccc4F)cs3)C2)cc1", "note": "(stereo not given)", "inhibition": 1.98},
      {"smiles": "CCOC(=O)c1c[nH]c2c(ccc3ccccc32)c1=O", "inhibition": 6.87},
      {"smiles": "COc1ccc2nccc([C@@H](O)CN3CCC(NCc4cc5ccccc5cn4)CC3)c2n1", "inhibition": 17.3},
      {"smiles": "CCOc1ccc2c(=NN=Cc3ccc(OC)c(OC)c3)cc(C)[nH]c2c1", "inhibition": 3.84},
      {"smiles": "C=CC(C)C1OC(=O)c2cc(OC)cc(OC)c21", "note": "(stereo not given)", "inhibition": 89},
      {"smiles": "O=S(=O)(NC1CCCCN(Cc2ccccc2O)C1)c1ccc(C(F)(F)F)cc1", "note": "(stereo not given)", "inhibition": 4.93},
      {"smiles": "CNC(=O)c1cnc(Nc2ccc(N3CCN(C)CC3)cc2)nc1Nc1cccc(OC(C)C)c1", "inhibition": 1.38},
      {"smiles": "CCCCN(CCCC)CCCN(CCCN(CCCC)CCCC)c1cc(C)nc(Nc2ccc3cc(Br)ccc3c2)n1", "inhibition": 10.1},
      {"smiles": "O=S(=O)(c1cccc(C(F)(F)F)c1)N1CCC(CO)(Cc2cccc(C(F)(F)F)c2)CC1", "inhibition": 6.86},
      {"smiles": "O=S(=O)(Nc1ccc(CCN2CCC(N3CCCCC3)CC2)cc1)c1ccc(Cl)cc1", "inhibition": 2.6},
      {"smiles": "c1ccc(C2=NN=C(c3ccccn3)C3C4CC(C23)C2C3CC(c5ccccc53)C42)nc1", "note": "(stereo not given)", "inhibition": 4.38},
      {"smiles": "O=C(/C=C/c1ccc(Cl)c(Cl)c1)NCCCCCN1CCCC(C(=O)Nc2ccc(F)c(Cl)c2)C1", "note": "(stereo not given)", "inhibition": 5.25},
      {"smiles": "CCCCCCN1CCN(Cc2cccc(NC(=O)c3cccc(OCC)c3)c2)CC1", "inhibition": 13.5},
      {"smiles": "O=C(Nc1ccccc1)N(Cc1ccc(-c2cccc(CNCc3ccc4c(c3)OCO4)c2)cc1)C1CCN(Cc2ccccc2)CC1", "inhibition": 0.92},
      {"smiles": "CCCCN1CCN(CCCNc2c3ccccc3nc3ccccc23)CC1", "inhibition": 80},
      {"smiles": "Oc1ccc2[nH]c(-c3ccc(F)cc3F)nc2c1CN1CCC(O)(c2ccccc2)CC1", "inhibition": -0.92},
      {"smiles": "O=C(Nc1cccc(CN2CCCN(Cc3ccsc3)CC2)c1)c1ccc(Cl)c(Cl)c1", "inhibition": 2.57},
      {"smiles": "C=C[C@]1(C)C[C@@H](OC(=O)NC(=O)CCCS(=O)(=O)c2nnc(C)s2)[C@]2(C)[C@H](C)CC[C@]3(CCC(=O)[C@H]32)[C@@H](C)[C@@H]1O", "inhibition": 11.3},
      {"smiles": "O=C(Nc1ccc(-c2cccc(-c3nc4ccccc4[nH]3)c2)cc1)c1cnn2cccnc12", "inhibition": 2.12},
      {"smiles": "Cc1ccccc1Oc1ccc(Nc2ccnc(Nc3cccc(C(N)=O)c3)n2)cc1C(F)(F)F", "inhibition": 3.48},
      {"smiles": "CS(=O)(=O)NCCCNCc1ccc(-c2cccc(-c3nc4cc(F)ccc4[nH]3)c2)cc1", "inhibition": 0.22},
      {"smiles": "Cc1cc(NC2CCN(CC3CCCCC3)C2)nc(Nc2ccc(Br)cc2)n1", "note": "(stereo not given)", "inhibition": 2.78},
      {"smiles": "CN(C)CCNC(=O)N1CCCN(c2ncnc3cc(-c4ccccc4)sc23)CC1", "inhibition": 5.39},
      {"smiles": "C#CCN(Cc1cc2c(=O)[nH]c(N)nc2cc1C)c1ccc(C(=O)N[C@@H](CCC(=O)O)C(=O)O)cc1", "inhibition": 0.4},
      {"smiles": "Cn1cncc1C(=O)Nc1cccc(-c2csc(-c3nc4ccccc4[nH]3)c2)c1", "inhibition": 3.44},
      {"smiles": "NC(=O)c1cccc(C(=O)Nc2cccc(-c3cccc(-c4nc5cc(F)ccc5[nH]4)c3)c2)c1", "inhibition": 0.68},
      {"smiles": "CCOc1ccc(-c2nc(NC(=O)COc3ccc(OC)cc3)sc2C)cc1", "inhibition": 10},
      {"smiles": "NC(=O)c1ccccc1OCC(=O)Nc1cccc(-c2cccc(-c3nc4ccccc4[nH]3)c2)c1", "inhibition": 1.07},
      {"smiles": "O=C(O)C[C@H](NC(=O)[C@@H]1CCCN1C(=O)c1cccc(-c2ccc(Cl)c(Cl)c2)c1)C(=O)O", "inhibition": 0.14},
      {"smiles": "N=C(NCCc1ccc(Cl)cc1)c1ccc(Cl)c(Cl)c1", "inhibition": 2.64},
      {"smiles": "CCN(Cc1ccc(-c2ccc(C(F)(F)F)cc2)cc1)C(=O)Cn1c(SCc2cccc(F)c2F)cc(=O)c2cc(CN3CCCCC3)ccc21", "inhibition": 0.7},
      {"smiles": "O=C(c1ccc(-c2cccc(-c3nc4cc(C(F)(F)F)ccc4[nH]3)c2)cc1)N1CCCCC1CN1CCC(O)C1", "note": "(stereo not given)", "inhibition": 0.38},
      {"smiles": "NOCCCOc1ccccc1", "inhibition": -0.12},
      {"smiles": "CC(C)(C)c1ccc(CN2CCC(NC(=O)c3cc(-c4cccc(C(F)(F)F)c4)cs3)C2)cc1", "note": "(stereo not given)", "inhibition": 0.62},
      {"smiles": "COc1ccc(C2CC(=O)C3=C(C2)NC(C)=C(C(=O)OC2CCCC2)C3c2cccc(O)c2)cc1OC", "note": "(stereo not given)", "inhibition": 1.05},
      {"smiles": "Nc1ccc(-c2csc(Nc3ccncc3)n2)cc1", "inhibition": 1.93},
      {"smiles": "CC1(C)N=C(N)N=C(N)N1OCc1cccc(C#N)c1", "inhibition": 0.82},
      {"smiles": "N=C1NC(c2ccccc2)(c2ccccc2)C(=O)N1CC=Cc1ccccc1", "inhibition": 8.66}
    ]}
  ]
}
